The values that follow come from PubChem BioAssay (EPA / NIEHS).

Activity calls are given as the source filed them. The calls were made as follows: active = hit-call score of the fitted dose curve at least 0.9, where 1 is the maximum; inactive = score below 0.9.

Assay [1] can be described thus: APR_HepG2_P-H2AX_72hr: Apredica 72-hour HepG2 Assay for H2AX Phosphorylation (AID 2282916).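 Also: phospho-histone H2A.x immunostain intensity per cell marking DNA damage.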 The conditions noted are these: imaging, actives raise or lower the signal. The gist of the method:
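Human hepatoma HepG2 cells are dosed across ten concentrations (0.39 to 200 uM, 0.5% v/v DMSO) and incubated 72 hr. Phospho-histone H2A.x is then detected by antibody staining alongside c-Jun and Hoechst, and quantified by automated fluorescence imaging.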

The nature of assay [2]: APR_HepG2_MitoMembPot_72hr: Apredica 72-hour HepG2 Assay for Mitochondrial Membrane Potential (AID 2282917). Conditions: imaging, actives raise or lower the signal. In a few lines:
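HepG2 cells exposed 72 h to compounds at 0.39–200 uM (0.5% v/v DMSO, duplicates); MitoTracker Red CMXRos 250 nM loaded 30 min before 3.7% formaldehyde fixation, imaged by HCS fluorescence. Bidirectional fit versus DMSO.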

A short description of assay [3]: APR_HepG2_MitoticArrest_72hr: Apredica 72-hour HepG2 Assay for Mitotic Arrest (AID 2282918). The conditions noted are these: high-content imaging, actives raise or lower the signal. In a few lines:
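HepG2 cells were exposed for 72 hr to compound at 0.39–200 uM (10 concentrations, duplicate) in 0.5% v/v DMSO, fixed in 3.7% formaldehyde, immunostained for phospho-histone H3 with Hoechst 33342 and imaged by high-content fluorescence; bidirectional fits versus DMSO.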

A short description of assay [4]: APR_HepG2_MicrotubuleCSK_72hr: Apredica 72-hour HepG2 Assay for Microtubule CSK Stabilty (AID 2282919). Conditions: HepG2 microtubule cytoskeleton, high-content imaging, actives raise or lower the signal. The gist of the method: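 Ten-point dosing (0.39–200 uM, 0.5% DMSO) of HepG2 for 72 hr, with taxol as the cytoskeletal positive control. The cells were formaldehyde-fixed and then stained with alpha-tubulin/Cy5 and Hoechst. Imaging at 20x used a −2 um Z offset for tubulin.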

Assay [5] is described as follows: APR_HepG2_P-H2AX_24hr: Apredica 24-hour HepG2 Assay for H2AX Phosphorylation (AID 2282920). The conditions noted are these: high-content imaging, actives raise or lower the signal. The gist of the method:
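HepG2 human liver cells were exposed for 24 hr to compounds at 0.39–200 uM in duplicate, with 0.5% v/v DMSO final. Fixed cells were immunostained for phospho-histone H2A.x plus Hoechst 33342, imaged by HCS fluorescence, and fitted bidirectionally against DMSO.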

The nature of assay [6]: APR_HepG2_StressKinase_72hr: Apredica 72-hour HepG2 Assay for Stress Kinase (AID 2282921). Conditions: HepG2 stress kinase (phospho-c-Jun) imaging, actives raise or lower the signal. The gist of the method: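 After a 72 h compound treatment spanning 0.39 to 200 uM, formaldehyde-fixed cells are labelled for phosphorylated c-Jun and nuclei, imaged by automated fluorescence microscopy, and activity is fitted in both directions relative to DMSO controls.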

A short description of assay [7]: APR_HepG2_StressKinase_24hr: Apredica 24-hour HepG2 Assay for Stress Kinase (AID 2282922). Conditions: HepG2 stress kinase (phospho-c-Jun) imaging, actives raise or lower the signal. The gist of the method: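 After 24 hr compound treatment (up to 200 uM, final DMSO 0.5% v/v), HepG2 cells are fixed and multiplex-labeled; phospho-c-Jun intensity is captured by high-content fluorescence imaging and analyzed relative to DMSO.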

Assay [8] can be described thus: APR_HepG2_p53Act_72hr: Apredica 72-hour HepG2 Assay for p53 Activation (AID 2282923).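 Also: average cellular p53 protein immunofluorescence intensity in HepG2 cells.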 The conditions noted are these: high-content imaging, actives raise or lower the signal. The gist of the method: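 Imaging-based endpoint: after 72 hr compound exposure (up to 200 uM, 0.5% DMSO), fixed and permeabilized monolayers were labelled with anti-p53 antibody and imaged; signal change in either direction was fitted relative to DMSO controls.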

A short description of assay [9]: APR_HepG2_MitoMass_72hr: Apredica 72-hour HepG2 Assay for Mitochondrial Mass (AID 2282924).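 Also: MitoTracker Red CMXRos stain intensity per cell imaged as mitochondrial mass.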 The conditions noted are these: high-content imaging, actives raise or lower the signal. The gist of the method:
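Steps: treat HepG2 72 hr (0.39–200 uM, duplicate wells); load MitoTracker Red CMXRos, 250 nM, 30 min; fix with 3.7% formaldehyde, permeabilise with 0.5% Triton X-100; capture images, nuclei via Hoechst 33342; fit bidirectionally against DMSO.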

Assay [10] is described as follows: ATG_CRE_CIS: Attagene CIS-FACTORIAL HepG2 Assay for human cAMP Responsive Element (CRE) binding protein 3 (AID 2282926). The conditions noted are these: HepG2 CRE cis-reporter, Attagene multiplexed mRNA; actives raise or lower the signal. The gist of the method: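 Capillary electrophoresis of 6-FAM-labelled, HpaI-digested PCR products quantified reporter transcripts. These came from HepG2 transiently transfected with cis-element reporters and exposed to test chemicals for 24 hours, with DMSO defining baseline activity.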

Assay [11] has as its target CCAAT/enhancer-binding protein beta (Homo sapiens) (UniProt P17676). In words: ATG_C_EBP_CIS: Attagene CIS-FACTORIAL HepG2 Assay for human CCAAT/Enhancer Binding Protein (C/EBP) beta (AID 2282927). The conditions noted are these: HepG2 Attagene cis-factorial transcription factor reporter; actives raise or lower the signal. In a few lines:
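Following a 24 h incubation with test chemical, transfected HepG2 cells yielded RNA whose reporter transcripts were quantified by RT-PCR and fluorescent capillary electrophoresis, with DMSO serving as baseline for bidirectional fitting.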

Assay [12] can be described thus: ATG_CMV_CIS: Attagene CIS-FACTORIAL HepG2 Assay for human CMV (Internal Marker) (AID 2282928).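 Also: endpoint acts as a background internal control marker rather than a target.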 The conditions noted are these: HepG2 CMV promoter reporter, transcription factor profiling; actives raise or lower the signal. The gist of the method:
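Bidirectional fits against DMSO are applied to reporter mRNA, read by RT-PCR with capillary electrophoresis, from HepG2 cells exposed 24 h. The endpoint serves as an internal CMV background marker within the cis-factorial reporter panel.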

Assay [13] can be described thus: ATG_DR4_LXR_CIS: Attagene CIS-FACTORIAL HepG2 Assay for human Liver X Receptor (LXR), DR4 submotif (AID 2282929). Conditions: HepG2 Attagene DR4 cis-reporter, mRNA transcription; actives raise or lower the signal. In a few lines: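 After transient transfection with multiplexed cis-promoter reporter units, HepG2 cells received test chemicals for 24 h. Reporter mRNA induction, detected by fluorescence after RT-PCR and capillary electrophoresis, was scored relative to DMSO.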

The target in assay [14] is Aryl hydrocarbon receptor (Homo sapiens) (UniProt P35869). In words: ATG_Ahr_CIS: Attagene CIS-FACTORIAL HepG2 Assay for human Aryl Hydrocarbon Receptor (Ahr) (AID 2282930). The conditions noted are these: HepG2 AhR cis-factorial reporter transcription; actives raise or lower the signal. In a few lines: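 Values derive from bidirectional fitting against DMSO negative control. Underlying signal: cis-element reporter mRNA in transiently transfected HepG2, harvested 24 h post-dose and measured by RT-PCR plus capillary electrophoresis.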

The nature of assay [15]: ATG_AP_1_CIS: Attagene CIS-FACTORIAL HepG2 Assay for human Activator Protein 1 (AP-1) (AID 2282931). Conditions: HepG2 Attagene cis-factorial AP-1 reporter mRNA; actives raise or lower the signal. In a few lines: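 After 24 h incubation with test chemical, RNA from transfected HepG2 cells was reverse-transcribed, amplified, fluorescently labelled and digested before capillary electrophoresis. Reporters were driven by cis-regulatory promoters; activity fitted bidirectionally versus DMSO.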

The nature of assay [16]: ATG_AP_2_CIS: Attagene CIS-FACTORIAL HepG2 Assay for human Activator Protein 2 (AP-2) (AID 2282932). The conditions noted are these: HepG2 AP-2 cis-reporter, Attagene transcription factor profiling; actives raise or lower the signal. In a few lines: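 Cells (HepG2) transfected with promoter-driven reporter constructs, treated 24 h. Total RNA reverse-transcribed, reporter cDNA PCR-amplified, FAM-labelled by primer extension, digested, resolved by capillary electrophoresis. Activity fitted both directions versus DMSO.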

The nature of assay [17]: ATG_BRE_CIS: Attagene CIS-FACTORIAL HepG2 Assay for human Bone Morphogenetic Protein (BMP) Response Element (BRE) (AID 2282933). Conditions: HepG2 BMP response element reporter, Attagene transcription factor profiling; actives raise or lower the signal. The gist of the method:
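HepG2 cells transiently transfected with CIS reporter units (endogenous TF activity, BMP response element), dosed 24 h. Reporter mRNA quantified by RT-PCR, fluorescent labelling and capillary electrophoresis; bidirectional fit vs DMSO baseline.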

Assay [18] has as its target Retinoic acid receptor alpha (Homo sapiens) (UniProt P10276). Description: ATG_DR5_RAR_CIS: Attagene CIS-FACTORIAL HepG2 Assay for human Retinoic Acid Receptor Alpha (RARE), DR5 submotif (AID 2282934). Conditions: HepG2 Attagene cis-factorial RARE DR5 reporter, mRNA; actives raise or lower the signal. The gist of the method:
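Endpoint fitted in both directions relative to DMSO as negative control. It reflects DR5 cis-element reporter mRNA induction in transiently transfected HepG2 cells, measured 24 h after dosing through RT-PCR and fluorescent capillary electrophoresis.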

A short description of assay [19]: APR_HepG2_CellLoss_72hr: Apredica 72-hour HepG2 Assay for Cell Loss (AID 2282915). Conditions: high-content imaging. In a few lines:
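HepG2 cells were exposed for 72 hr to compounds at 0.39–200 uM (ten concentrations, duplicate) in 0.5% v/v final DMSO. Nuclei were stained with Hoechst 33342 after 3.7% formaldehyde fixation, imaged at 20x, and counted; fits bidirectional versus DMSO.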

Assay [20] in a line: APR_HepG2_NuclearSize_72hr: Apredica 72-hour HepG2 Assay for Nuclear Size (AID 2282925). The conditions noted are these: high-content imaging, actives raise or lower the signal. The gist of the method:
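Compounds (0.39–200 uM, final DMSO 0.5%) were applied to HepG2 for 72 hr. Cells were then formaldehyde-fixed, permeabilized and labelled with Hoechst 33342. Nuclear diameter was quantified from six images per well.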

Retinoic acid receptor alpha (Homo sapiens), sequence (P10276 whole entry, looked up): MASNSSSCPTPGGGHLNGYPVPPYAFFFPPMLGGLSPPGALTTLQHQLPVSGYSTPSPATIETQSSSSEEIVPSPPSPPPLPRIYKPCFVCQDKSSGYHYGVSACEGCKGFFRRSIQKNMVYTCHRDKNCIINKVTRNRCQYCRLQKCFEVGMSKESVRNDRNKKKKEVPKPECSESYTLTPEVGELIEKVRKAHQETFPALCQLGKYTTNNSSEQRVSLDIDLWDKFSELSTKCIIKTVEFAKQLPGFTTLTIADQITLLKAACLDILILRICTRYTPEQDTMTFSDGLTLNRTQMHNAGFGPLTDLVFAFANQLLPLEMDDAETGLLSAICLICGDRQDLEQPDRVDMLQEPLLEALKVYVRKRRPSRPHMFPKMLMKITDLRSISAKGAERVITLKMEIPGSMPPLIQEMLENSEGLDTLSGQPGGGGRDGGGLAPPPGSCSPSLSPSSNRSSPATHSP
Aryl hydrocarbon receptor (Homo sapiens), sequence (P35869 whole entry, looked up): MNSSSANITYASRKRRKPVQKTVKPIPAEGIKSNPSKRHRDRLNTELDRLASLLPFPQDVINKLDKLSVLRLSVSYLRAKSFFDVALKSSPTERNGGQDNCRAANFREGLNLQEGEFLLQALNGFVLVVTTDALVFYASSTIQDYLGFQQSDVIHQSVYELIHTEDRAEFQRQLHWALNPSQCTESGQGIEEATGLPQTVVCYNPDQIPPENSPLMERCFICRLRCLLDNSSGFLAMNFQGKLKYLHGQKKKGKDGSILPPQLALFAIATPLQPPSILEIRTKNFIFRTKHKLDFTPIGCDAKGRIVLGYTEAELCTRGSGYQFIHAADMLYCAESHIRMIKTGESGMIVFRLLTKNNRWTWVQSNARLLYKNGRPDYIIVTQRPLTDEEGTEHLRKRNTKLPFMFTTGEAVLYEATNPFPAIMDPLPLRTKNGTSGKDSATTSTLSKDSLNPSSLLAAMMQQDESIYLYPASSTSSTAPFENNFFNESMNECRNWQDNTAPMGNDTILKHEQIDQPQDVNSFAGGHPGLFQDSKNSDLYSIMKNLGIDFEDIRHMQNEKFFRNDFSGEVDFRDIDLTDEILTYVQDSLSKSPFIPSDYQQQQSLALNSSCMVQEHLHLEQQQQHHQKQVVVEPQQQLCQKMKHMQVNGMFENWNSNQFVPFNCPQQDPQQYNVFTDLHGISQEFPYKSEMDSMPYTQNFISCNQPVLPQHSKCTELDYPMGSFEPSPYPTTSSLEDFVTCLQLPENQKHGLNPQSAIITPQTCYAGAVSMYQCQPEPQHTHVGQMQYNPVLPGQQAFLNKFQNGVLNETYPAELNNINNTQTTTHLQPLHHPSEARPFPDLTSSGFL
CCAAT/enhancer-binding protein beta (Homo sapiens), sequence (P17676 whole entry, looked up): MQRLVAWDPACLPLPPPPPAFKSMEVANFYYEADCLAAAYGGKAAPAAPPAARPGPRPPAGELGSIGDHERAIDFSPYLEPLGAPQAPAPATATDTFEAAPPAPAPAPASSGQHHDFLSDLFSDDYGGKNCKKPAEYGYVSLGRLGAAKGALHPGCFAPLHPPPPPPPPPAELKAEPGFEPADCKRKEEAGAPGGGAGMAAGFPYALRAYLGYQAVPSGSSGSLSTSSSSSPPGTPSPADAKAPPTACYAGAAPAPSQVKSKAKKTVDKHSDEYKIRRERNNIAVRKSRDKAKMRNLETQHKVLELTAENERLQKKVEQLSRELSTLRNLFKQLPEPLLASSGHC

In the case of `CCOc1nc(NC)nc(NC(=O)NS(=O)(=O)c2ccccc2C(=O)OC)n1`, the result in assay [1], in [2], in assay [3], in [4], in assay [5] and in assay [6] was inactive. In addition, the compound was classed as inactive in assay [7], in [8], in [9], in assay [10], in assay [11] and in assay [12]. In addition, the compound was classed as inactive in assay [13], in [14], in assay [15], in assay [16], in [17] and in [18].
What is called AC50 is the concentration giving half of the maximal activity seen. Consider `O=S1OCC2C(CO1)C1(Cl)C(Cl)=C(Cl)C2(Cl)C1(Cl)Cl` (configuration not stated), for which the compound was classed as inactive in assay [1], in assay [2], in [3], in assay [5], in assay [6] and in assay [8]. In addition, the compound was called inactive in assay [9], in assay [10], in assay [12], in assay [13], in [14] and in assay [15]. Moreover, the compound was called inactive in assay [16], in [17] and in [18]. Also, the half-maximal activity concentration (AC50) in [4] is 117 µM (active).
`CC[C@H](C)[C@H]1O[C@]2(C=C[C@@H]1C)C[C@@H]1C[C@@H](C/C=C(\C)[C@@H](O[C@H]3C[C@H](OC)[C@@H](O[C@H]4C[C@H](OC)[C@@H](O)[C@H](C)O4)[C@H](C)O3)[C@@H](C)/C=C/C=C3\CO[C@@H]4[C@H](O)C(C)=C[C@@H](C(=O)O1)[C@]34O)O2` (tested in a mixture with another compound): the result in assay [19], in [1], in assay [2], in assay [3], in [5] and in [6] was inactive. The compound was classed as inactive in assay [8], in assay [9], in [10], in [11], in assay [12] and in assay [14]. Also, the result in [15], in assay [16], in [17] and in assay [18] was inactive. In assay [13], the AC50 was 1.75 µM (active).
Consider `CC(C)(C)C(O)/C(=C\c1ccc(Cl)cc1Cl)n1cncn1` (configuration not stated), for which the AC50 in assay [19] is 15.3 µM (active). Further, the outcome in assay [1], in assay [2], in assay [3], in [5], in assay [6] and in assay [8] was inactive. Moreover, the compound was called inactive in assay [9], in assay [10], in [12], in assay [13], in [14] and in assay [15]. For the same compound, the compound was classed as inactive in assay [16], in assay [17] and in [18].
As to `O=C(Nc1ccccc1)Nc1cnns1`, the AC50 was 93.6 µM (active) in assay [1]; 91.6 µM (active) in assay [3]; 78 µM (active) in assay [4]; 50 µM (active) in assay [12]; 82.7 µM (active) in [13]; 50 µM (active) in assay [15]. Besides, the AC50 in assay [17] was 50 µM (active). Further, the call in assay [2], in [5], in assay [6], in [8], in assay [9] and in assay [20] was inactive. In addition, the outcome in [10], in assay [14], in assay [16] and in [18] was inactive.
As for `C[C@H]1[C@H](c2ccc(Cl)cc2)SC(=O)N1C(=O)NC1CCCCC1`, the half-maximal activity concentration (AC50) in assay [19] was 33.5 µM (active); in assay [2] it was 100 µM (active); in [4], 44.5 µM (active); in assay [12], 13.8 µM (active); in assay [13] it was 81.4 µM (active); in [15] it was 23.1 µM (active). Further, in [17], the AC50 was 17.7 µM (active). For the same compound, the compound was classed as inactive in [1], in assay [3], in assay [5], in assay [6], in [7] and in [8]. Also, the compound was classed as inactive in [9], in assay [10], in [14], in assay [16] and in assay [18].
